A short description of experiment [1]: viability loss in pontine glioma line – cell-based, JHH-DIPG-1, MIPE4.0, CellTiter-Glo, qHTS, dose response (AID 1347062; cut-off not given, nearly all actives have AC50 up to about 27 µM;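 for AC50: cells exposed to compound for two days before readout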). The note with it: JHH-DIPG-1 viability, CellTiter-Glo ATP luminescence.
The nature of experiment [2]: viability loss in pontine glioma line – cell-based, SU-DIPG-IV, MIPE4.0, CellTiter-Glo, qHTS, dose response (AID 1347063; cut-off not given, nearly all actives have AC50 up to about 30 µM;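 note: compound exposure lasted 48 hours before the viability readout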). The note with it: CellTiter-Glo ATP luminescence.
A short description of experiment [3]: growth inhibition of DIPG cells – cell-based, MIPE4.0 library, CellTiter-Glo luminescence, qHTS (AID 1347066; cut-off not given, nearly all actives have AC50 up to about 30 µM;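 note: cells exposed to compound for 48 hours before readout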). The note with it: SU-DIPG-VI viability, CellTiter-Glo ATP luminescence.
Experiment [4] can be described thus: viability loss in pontine glioma line – cell-based, SU-DIPG-XIII, MIPE4.0, CellTiter-Glo, qHTS, dose response (AID 1347061; cut-off not given, nearly all actives have AC50 up to about 37 µM;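 note: cells exposed to compound for 48 hours before readout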). The note with it: CellTiter-Glo ATP luminescence.
Experiment [5] in a line: viability loss in pontine glioma line – cell-based, SU-DIPG-XXV, MIPE5.0, CellTiter-Glo, qHTS, dose response (AID 1347065; cut-off not given, nearly all actives have AC50 up to about 26 µM;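 note: cells exposed to compound for 48 hours before ATP readout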). As to conditions: CellTiter-Glo ATP luminescence.
Experiment [6] can be described thus: JHH-DIPG-1 glioma cell viability, MIPE5.0 library, CellTiter-Glo luminescence, qHTS (AID 1347067; cut-off not given, nearly all actives have AC50 up to about 26 µM;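 note: cells exposed to compound for 48 hours before readout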). The note with it: JHH-DIPG-1 glioma viability, CellTiter-Glo ATP luminescence.
Experiment [7] in a line: viability loss in pontine glioma line – cell-based, SU-DIPG-XIII, MIPE5.0, CellTiter-Glo, qHTS, dose response (AID 1347064; cut-off not given, nearly all actives have AC50 up to about 23 µM;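 for AC50: cells exposed to compound for 48 hours before the viability read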). The note with it: CellTiter-Glo ATP luminescence.
Experiment [8] is described as follows: growth inhibition of DIPG cells – cell-based, MIPE5.0 library, qHTS (AID 1347068; cut-off not given, nearly all actives have IC50 up to about 30 µM;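 for IC50: cells exposed to compound for 48 hours before viability readout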). As to conditions: SU-DIPG-XXV viability.
Experiment [9] is described as follows: drug combination growth inhibition, ovarian cancer – cell-based, oncology-focused library, rucaparib conditional, profiling panel (AID 1508598). The note with it: patient-derived ovarian cancer cells, CellTiter-Glo viability, 144 h, stronger effect = lower value.
The nature of experiment [10]: viability loss with induced miR-34 in A549 – imaging, A549 dox-inducible miR-34, nuclei and caspase counts, primary screen (AID 1347080;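 active = compounds whose cell count with miR-34 switched on is under 0.7 times the count with it off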). The note with it: A549 miR-34 inducible, Hoechst nuclei count, 48 h.
A short description of experiment [11]: MELAS cybrid and Rieske KO viability enhancers – cell-based, MELAS cybrids, Rieske KO mouse fibroblasts, CellTiter-Glo, primary screen (AID 1508586;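 active = mean z-score across replicates of 1.96 or higher in either the MELAS or the Rieske mutant cell line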;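 note: z relative to plate mean and SD of compound and empty wells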). The note with it: low glucose.
[12] abbreviates: stronger effect = lower value, cell number ratio, induced over uninduced.
Setting [13] is: measured here: relative caspase fold change +Dox/-Dox.
Where [14] appears, read: measured here: total cells with miR-34 induction, stronger effect = lower value.
The mark [15] stands for this setting: measured here: total cells without miR-34 induction.
[16] abbreviates: MELAS cybrid survival, CellTiter-Glo 48 h, stronger effect = higher value.
The mark [17] stands for this setting: Rieske KO mouse fibroblast survival, CellTiter-Glo 72 h.

Inconclusive results are not listed. The source made the active and inactive calls.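 Rule for the calls, unless noted: active = normalized viability below 100% at a tested concentration; inactive = the rest.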

With `CCC(=O)OC1CCC2C3CCC4=CC(=O)CC[C@@]4(C)C3CC[C@]12C` (stereo partly drawn), the outcome in experiment [1], in experiment [2] and in experiment [3] was inactive.

Regarding `Cc1sc2c(c1C)C(c1ccc(Cl)cc1)=N[C@@H](CC(=O)OC(C)(C)C)c1nnc(C)n1-2`, the AC50 was 18.7 µM (active) in [4], 2.63 µM (active) in [5] and 16.6 µM (active) in experiment [6].

As for `CC(C)N[C@@H]1CCn2c(=O)[nH]c3cccc(c32)[C@H]1O`, the concentration at half-maximal activity (AC50) in experiment [4] was 7.43 µM (active); in experiment [1], 14.8 µM (active); in experiment [2] it was 0.743 µM (active); in experiment [3] it was 23.5 µM (active).

Turning to `Cc1c(N)nc([C@H](CC(N)=O)NC[C@@H](N)C(N)=O)nc1C(=O)N[C@H](C(=O)N[C@@H](C)[C@H](O)[C@@H](C)C(=O)N[C@@H](C(=O)NCCc1nc(-c2nc(C(=O)NCCC[S+](C)C)cs2)cs1)[C@@H](C)O)C(O[C@H]1O[C@H](CO)[C@H](O)[C@@H](O)[C@H]1O[C@H]1O[C@H](CO)[C@@H](O)[C@H](OC(N)=O)[C@@H]1O)c1cnc[nH]1` (stereo partly drawn), the result in experiment [4], in [1], in [7], in [3], in experiment [6] and in experiment [8] was inactive. The AC50 in experiment [2] is 1.87 µM (active). In addition, the viability in experiment [9] (at 0.000305 µM, OCI-C5x cells, with rucaparib 10 µM, 100% = cells with rucaparib alone) was 106% (inactive); in experiment [9] (at 0.000305 µM, OCI-C5x cells, without rucaparib), 102% (inactive); in experiment [9] (at 0.000305 µM, OCI-P5x cells, with rucaparib 20 µM, 100% = cells with rucaparib alone), 109% (inactive); in experiment [9] (at 0.000305 µM, OCI-P5x cells, without rucaparib) it was 102% (inactive); in experiment [9] (at 0.00122 µM, OCI-C5x cells, with rucaparib 10 µM, 100% = cells with rucaparib alone), 109% (inactive); in [9] (at 0.00122 µM, OCI-C5x cells, without rucaparib) it was 107% (inactive). Also, the viability in experiment [9] (at 0.00122 µM, OCI-P5x cells, with rucaparib 20 µM, 100% = cells with rucaparib alone) was 106% (inactive); in experiment [9] (at 0.00122 µM, OCI-P5x cells, without rucaparib), 97.2% (active); in [9] (at 0.00488 µM, OCI-C5x cells, with rucaparib 10 µM, 100% = cells with rucaparib alone), 120% (inactive); in [9] (at 0.00488 µM, OCI-C5x cells, without rucaparib) it was 100% (inactive); in experiment [9] (at 0.00488 µM, OCI-P5x cells, with rucaparib 20 µM, 100% = cells with rucaparib alone), 96% (active); in experiment [9] (at 0.00488 µM, OCI-P5x cells, without rucaparib), 94.3% (active). The viability in [9] (at 0.0195 µM, OCI-C5x cells, with rucaparib 10 µM, 100% = cells with rucaparib alone) is 104% (inactive); in experiment [9] (at 0.0195 µM, OCI-C5x cells, without rucaparib) it was 90.7% (active); in experiment [9] (at 0.0195 µM, OCI-P5x cells, with rucaparib 20 µM, 100% = cells with rucaparib alone) it was 88.2% (active); in experiment [9] (at 0.0195 µM, OCI-P5x cells, without rucaparib) it was 84.4% (active); in [9] (at 0.0781 µM, OCI-C5x cells, with rucaparib 10 µM, 100% = cells with rucaparib alone), 103% (inactive); in [9] (at 0.0781 µM, OCI-C5x cells, without rucaparib), 95% (active). Also, the viability was 94.6% (active) in experiment [9] (at 0.0781 µM, OCI-P5x cells, with rucaparib 20 µM, 100% = cells with rucaparib alone); 85.9% (active) in experiment [9] (at 0.0781 µM, OCI-P5x cells, without rucaparib); 86.7% (active) in experiment [9] (at 0.313 µM, OCI-C5x cells, with rucaparib 10 µM, 100% = cells with rucaparib alone); 84.5% (active) in experiment [9] (at 0.313 µM, OCI-C5x cells, without rucaparib); 76.8% (active) in experiment [9] (at 0.313 µM, OCI-P5x cells, with rucaparib 20 µM, 100% = cells with rucaparib alone); 57.6% (active) in [9] (at 0.313 µM, OCI-P5x cells, without rucaparib). Besides, the viability was 74.8% (active) in experiment [9] (at 1.25 µM, OCI-C5x cells, with rucaparib 10 µM, 100% = cells with rucaparib alone); 69.9% (active) in experiment [9] (at 1.25 µM, OCI-C5x cells, without rucaparib); 62.8% (active) in [9] (at 1.25 µM, OCI-P5x cells, with rucaparib 20 µM, 100% = cells with rucaparib alone); 39.3% (active) in experiment [9] (at 1.25 µM, OCI-P5x cells, without rucaparib); 53.8% (active) in [9] (at 5 µM, OCI-C5x cells, with rucaparib 10 µM, 100% = cells with rucaparib alone); 47.2% (active) in experiment [9] (at 5 µM, OCI-C5x cells, without rucaparib). The viability in experiment [9] (at 5 µM, OCI-P5x cells, with rucaparib 20 µM, 100% = cells with rucaparib alone) was 39.6% (active); in experiment [9] (at 5 µM, OCI-P5x cells, without rucaparib) it was 21.3% (active).

`O=C(NCC1CCOCC1)c1cnc(Nc2ccc(Cl)cc2Cl)nc1C(F)(F)F`: the compound was called inactive in experiment [4], in experiment [7], in [5], in experiment [3], in experiment [6] and in experiment [8]. Moreover, the concentration at half-maximal activity (AC50) in experiment [1] is 18.7 µM (active); in experiment [2], 10.5 µM (active). For the same compound, the results for the fold change in experiment [10] (setting [12]) and in [10] (setting [13]) were 0.931 (inactive) and 1.15, respectively. The values for the cell count in experiment [10] (setting [14]) and in [10] (setting [15]) were 8190 and 8790, respectively. Moreover, the z-score was -0.266 (inactive) in experiment [11] (setting [16]) and -0.797 in experiment [11] (setting [17]).

As for `CC(C)N(CCNC(=O)CN1CCCC1=O)C(C)C`, the outcome in experiment [4], in [1], in experiment [2] and in [3] was inactive. Further, the fold change in [10] (stronger effect = lower value) is 0.88 (inactive); in experiment [10] (setting [13]), 0.862. For the same compound, the cell count turned out to be 9340 in experiment [10] (setting [14]) and 10600 in [10] (setting [15]). Also, the z-score in [11] (setting [16]) is -0.352 (inactive); in experiment [11] (setting [17]), 0.7.

As to `O=[N+]([O-])c1ncc[nH]1`, the compound was classed as inactive in experiment [4], in experiment [1], in experiment [2] and in experiment [3]. Also, the fold change in [10] (stronger effect = lower value) is 0.87 (inactive); in experiment [10] (setting [13]), 0.789. Also, the cell count was 7870 in [10] (setting [14]) and 9040 in experiment [10] (setting [15]). The z-score in [11] (setting [16]) was -0.216 (inactive); in [11] (setting [17]), 0.743.

With `CO[C@H]1CCC(O[C@H]2C[C@H]([C@]3(C)CC[C@]4(C[C@H](O)[C@@H](C)[C@@H]([C@@H](C)/C=C(\C)C(=O)[C@H](C)C[C@H](C)C(=O)O)O4)O3)O[C@]3(O[C@@H]([C@H]4O[C@@](O)(CO)[C@H](C)C[C@@H]4C)C[C@@H]3C)[C@@H]2C)O[C@@H]1C` (stereo partly drawn), the AC50 in [4] was 3.32 µM (active); in experiment [1], 1.48 µM (active); in experiment [7], 1.66 µM (active); in [5], 0.742 µM (active); in experiment [3], 0.526 µM (active); in experiment [6], 0.742 µM (active). In addition, in experiment [8], the half-maximal inhibitory concentration (IC50) is 0.934 µM (active).

On to `CC(C)(C)[C@]1(O)C[C@@H]2OC(=O)C[C@@]23C(=O)O[C@@H]2OC(=O)[C@H](O)C213` (stereo partly drawn), for which the call in [4], in experiment [1], in experiment [2] and in [3] was inactive.

For `CN1CCN(c2ccc([N+](=O)[O-])c3no[n+]([O-])c23)CC1`, the concentration at half-maximal activity (AC50) was 23.5 µM (active) in experiment [1]; 16.6 µM (active) in [2]; 16.6 µM (active) in experiment [7]; 18.6 µM (active) in experiment [5]; 23.5 µM (active) in experiment [6]. The outcome in experiment [8] was inactive.

`C[C@]12CC[C@H]3[C@@H](CCC4=CC(=O)CC[C@@H]43)[C@@H]1CC[C@@H]2OC(=O)CCc1ccccc1`: the result in experiment [4], in experiment [1], in [2], in experiment [3] and in experiment [8] was inactive.

For `CCN(CC)C(=O)c1ccc(C2=CC3(CCNCC3)Oc3cccc(O)c32)cc1`, the compound was called inactive in [4], in experiment [2], in [7], in experiment [3] and in experiment [6]. Besides, the fold change was 0.925 (inactive) in [10] (setting [12]) and 0.955 in experiment [10] (setting [13]). The cell count in experiment [10] (setting [14]) amounted to 8090; in [10] (setting [15]), 8740. Further, the z-score in experiment [11] (setting [16]) was -0.509 (inactive); in experiment [11] (setting [17]) it was 0.582.

For the compound `CNC(=O)N1N=C(c2ccc(N)cc2)c2cc3c(cc2CC1C)OCO3` (stereo not drawn), the result in experiment [1] and in experiment [3] was inactive.

Consider `CCOC(=O)Nc1ccc(NCc2ccc(F)cc2)cc1N`, for which the compound was classed as inactive in [4], in experiment [7], in experiment [5], in experiment [3], in [6] and in [8].

In the case of `CC(=O)OCC1=C(C(=O)O)N2C(=O)[C@@H](N)[C@@H]2SC1`, the call in experiment [4] and in [3] was inactive.

As for `COC1(CS(=O)c2ccccc2)CCN(CCc2c[nH]c3ccc(F)cc23)CC1` (stereo not drawn), the result in [4], in [1], in [2], in experiment [7], in experiment [3] and in [6] was inactive. Further, the outcome in experiment [8] was inactive.

These data come from PubChem BioAssay.
